This is part of a sample that, as a whole, favours compounds with a hit. Of some 83,000 tested, about 20% had one in any assay.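 Percent growth is the endpoint: 0 to 100 indicates growth inhibition (40 means 60% inhibition), 0 means no net growth, and negative values indicate cell death.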 Calls of active or inactive are those of the source. Rule for the calls: active = growth percent below 10; inactive = the rest.
Test system: MOLT-4 leukemia
Assay: NCI-60 one-dose screen, 48 h (100 = growth as untreated, 0 = no growth, -100 = all killed)
Settings: 10 µM unless noted

Q: How did the growth turn out when `COC(=O)c1nc(-c2ccccc2)oc1S(=O)(=O)n1nc(-c2ccccc2)cc1N` was run?
A: 17.6% (inactive)

Q: `COc1ccc(C(=O)c2cc(OC)c(C)c(OC)c2)cc1OC(=O)CCl` was tested. Which growth did it give?
A: 13.6% (inactive)

Q: How did the growth turn out when `CC(=O)c1cnc(-c2ccccc2)nc1CBr` was run?
A: 26% (inactive)

Q: Which growth does the source give for `O=C1CC23OC4ON=C(Br)C4C2C(O)c2ccccc2N13` (stereo not drawn) here?
A: 99.6% (inactive)

Q: `COc1ccc(C(=S)c2cc(OC)c(OC)c(OC)c2)cc1OC(=O)CCl` was tested. Which growth did it give?
A: 15.3% (inactive)

Q: How did the growth turn out when `COc1ccc2oc(=O)cc(-c3c(C#N)c(N)n4nc(N)c(C#N)c4c3C#N)c2c1` was run?
A: 86% (inactive)

Q: How did the growth turn out when `O=C(Nc1cc(Br)ccn1)c1cc2cc(Nc3nc(-c4ccccc4)nc4ccccc34)ccc2oc1=O` was run?
A: 100% (inactive)

Q: `CC1CCCN(CCCCCOc2ccc3oc4ccc(Cl)cc4c(=O)c3c2)C1` (stereo not drawn) was tested. Which growth did it give?
A: 48.5% (inactive)

Q: How did the growth turn out when `COc1cc(C2=NNC(c3ccc(N(C)C)cc3)C2)cc(OC)c1OC` (stereo not drawn) was run?
A: 37.1% (inactive)

Q: For `Cn1c2ccccc2c2c(OC(=O)c3ccccc3)c3c(nc21)-c1ccccc1C3`, which growth is on record?
A: 96.3% (inactive)

Q: With `COc1cc(C(C)c2ccc3c(ccn3C)c2)cc(OC)c1OC` (stereo not drawn) as the molecule, how does the growth read?
A: 12.6% (inactive)

Q: How did the growth turn out when `CC(=O)OCC1SC(OC(C)=O)C(NC(=O)/C=C/CCl)C(OC(C)=O)C1OC(C)=O` (stereo not drawn) was run?
A: 88.1% (inactive)

Q: `C[C@H]1[C@H](C)CC[C@]2(C(=O)OCCCC[P+](c3ccccc3)(c3ccccc3)c3ccccc3)CC[C@]3(C)C(=CC[C@@H]4[C@@]5(C)CC[C@H](OC(=O)C(Cl)Cl)C(C)(C)[C@@H]5CC[C@]43C)[C@H]12` was tested. Which growth did it give?
A: -49.8% (active)

Q: `O=C1C(=O)c2c(nc3ccc(C(F)(F)F)cn23)-c2ccccc21` was tested. Which growth did it give?
A: -33.1% (active)

Q: With `COc1ccc2[nH]c(-c3ccccc3)c(C=C(C#N)C#N)c2c1` as the molecule, how does the growth read?
A: 0.472% (active)

Q: `NC(=N\N=C\c1ccccc1O)/C(N)=N/N=C/c1ccccc1O` was tested. Which growth did it give?
A: 68.3% (inactive)

Q: With `Cc1ccc(-c2nc(C#N)c(S(=O)(=O)N(C)CCO)o2)cc1` as the molecule, how does the growth read?
A: 7.32% (active)

Q: With `CC[C@H](Nc1ncnc2nc[nH]c12)c1nc2cccc(CC(=O)c3ccc(C(=O)NO)cc3)c2c(=O)n1-c1ccccc1` as the molecule, how does the growth read?
A: 66.8% (inactive)

Q: Which growth does the source give for `NC(=O)c1ccc2nc3c(n2c1)C(=O)C(=O)c1ccccc1-3` here?
A: -37.8% (active)

Q: How did the growth turn out when `COc1cccc(C(=O)OCCn2nc3c4c(cccc42)C(=O)c2ccccc2-3)c1O` was run?
A: 29.7% (inactive)

Q: With `COc1ccc(C(C)c2cc(OC)c(OC)c(OC)c2)cc1` (stereo not drawn) as the molecule, how does the growth read?
A: 9.71% (active)

Q: With `C#C[C@@]1(O)[C@@H](CO)O[C@@H](n2ccc3c(N)ncnc32)[C@@H]1O` as the molecule, how does the growth read?
A: -1.22% (active)

Q: Which growth does the source give for `COc1cc(NC(=O)COc2cc(C)nc3ccc(OC)cc23)cc(OC)c1` here?
A: 89.9% (inactive)

Q: Which growth does the source give for `CN1CCN(C(=O)[C@@]2(C)CC[C@]3(C)CC[C@]4(C)C(=CC[C@@H]5[C@@]6(C)CC[C@H](OC(=O)c7cccnc7)C(C)(C)[C@@H]6CC[C@]54C)[C@@H]3C2)CC1` here?
A: 31.9% (inactive)

Q: `NS(=O)(=O)c1ccc(N2Cc3cc(Cl)ccc3OC3=C2C(=O)N(CC2CCCCC2)C3=O)cc1` was tested. Which growth did it give?
A: -34.9% (active)

Q: For `CCCCc1nc(Cl)c(C2CC(c3ccc(Cl)cc3)=NN2c2cc(Cl)cc(Cl)c2)[nH]1` (stereo not drawn), which growth is on record?
A: 24.6% (inactive)

Q: With `C[C@H]1[C@H](C)CC[C@]2(C(=O)OCCOCCOCC[P+](c3ccccc3)(c3ccccc3)c3ccccc3)CC[C@]3(C)C(=CC[C@@H]4[C@@]5(C)CC[C@H](OC(=O)C(Cl)Cl)C(C)(C)[C@@H]5CC[C@]43C)[C@H]12` as the molecule, how does the growth read?
A: -6.91% (active)

Q: Which growth does the source give for `C=C(C)[C@@H]1CC[C@]2(C(=O)N3CCN(C)CC3)CC[C@]3(C)[C@H](CC[C@@H]4[C@@]5(C)C/C(=C/c6ccco6)C(=O)C(C)(C)[C@@H]5CC[C@]43C)[C@@H]12` here?
A: 28.6% (inactive)

Q: For `Clc1ccc2c(NCCCNC3CCCCC3)ccnc2c1`, which growth is on record?
A: 6.38% (active)

Q: For `CCSc1nc(Cl)c(C#N)c(-c2ccc(F)cc2)n1`, which growth is on record?
A: 48.4% (inactive)

Q: How did the growth turn out when `COc1cc2c(cc1OCCCOc1cc3c(cc1OC)C(=O)N1CC(F)(F)C[C@H]1C=N3)N=C[C@@H]1CC(F)(F)CN1C2=O` was run?
A: -8.82% (active)

Q: How did the growth turn out when `CN1CCN(CC#CCOC(=O)CNC(=O)[C@]23CCC(C)(C)C[C@H]2C2=CC[C@@H]4[C@@]5(C)CC[C@H](O)C(C)(C)[C@@H]5CC[C@@]4(C)[C@]2(C)CC3)CC1` was run?
A: 70.7% (inactive)

Q: How did the growth turn out when `COc1cc(C(=O)N2CCN(c3ccccc3OC)CC2)c(NC(=O)c2cnccn2)cc1OCc1ccccc1` was run?
A: 52.4% (inactive)

From PubChem BioAssay (NCI)
